Source: PubChem
Most compounds without a hit are left out; they make up all but 11% or so of the library.
HCV inhibitor: qHTS Assay for Inhibitors of Hepatitis C Virus (HCV) | Huh7.5.1 HCVcc-Cre infection, luciferase reporter, 44 h | Potency, µM (doses to about 41.8 µM), without a hit: at the highest dose activity change, negative = inhibition, actives largely listed as inhibitors | 340,000 compounds, 3.4% hits
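Reporter virus HCVcc-Cre (~0.5 moi) infects cells exposed to compound; seeding density 1,000 cells/well with 4 h settling beforehand. Luminescence, 15 sec read, taken 44 h post-infection following a 15 min RT substrate incubation.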
AmpC no deterg: qHTS Inhibitors of AmpC Beta-Lactamase (assay without detergent); AmpC nitrocefin hydrolysis, absorbance 480 nm, 0.0001% Triton; Potency, µM (highest dose often 57.1 µM), without a hit: at the top dose activity change, negative = inhibition, hits mostly inhibitors; 330,000 compounds, 0.52% hits;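 note: plate controls were no compound for no effect and no enzyme for full effect; nearly all actives have a fitted effect of over 20% in size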
Target sequence (P00811 whole entry, looked up): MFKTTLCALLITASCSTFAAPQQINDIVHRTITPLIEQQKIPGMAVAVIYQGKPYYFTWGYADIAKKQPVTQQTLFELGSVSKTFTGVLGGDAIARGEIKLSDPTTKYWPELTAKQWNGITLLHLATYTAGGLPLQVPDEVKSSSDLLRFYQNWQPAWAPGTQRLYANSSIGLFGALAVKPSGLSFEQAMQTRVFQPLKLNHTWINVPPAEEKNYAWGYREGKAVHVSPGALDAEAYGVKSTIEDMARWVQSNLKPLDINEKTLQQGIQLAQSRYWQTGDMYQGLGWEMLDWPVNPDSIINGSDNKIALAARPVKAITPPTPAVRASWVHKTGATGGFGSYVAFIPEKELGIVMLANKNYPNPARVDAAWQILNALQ
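20 mM phosphate pH 7.0 + 0.01% (detergent screen) or 0.0001% Triton X-100; 5.3 nM AmpC reagent; cpd preinc 15 min RT; nitrocefin (800 uM stock) to start; A480 q20 s × 4 min; Activity was normalised to no-enzyme and no-compound control wells.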
Pf growth 48h: Primary qHTS for delayed death inhibitors of the malarial parasite plastid, 48 hour incubation. P. falciparum luciferase growth in erythrocytes, 48 h. Potency, µM (highest dose often 28.7 µM), inactives show top-dose activity change, negative = inhibition, most hits filed as inhibitors. 310,000 compounds, 5.9% hits. AID 504832, 2011
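Here the parasites carry a stable luciferase gene and grow inside erythrocytes in Albumax-based RPMI medium with compound for one erythrocytic cycle. Activity is scored as loss of luminescent signal.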
AmpC inh detg: qHTS Inhibitors of AmpC Beta-Lactamase (assay with detergent). AmpC hydrolysis of nitrocefin, absorbance 480 nm, 0.01% Triton. Potency, µM (highest dose often 114 µM), for the others: at the highest dose activity change, negative = inhibition, usual class: inhibitors. 370,000 compounds, 0.041% hits;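 note: 0% = no-compound wells and -100% = no-enzyme wells; nearly all actives have a fitted effect of over 25% in size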
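AmpC (5.3 nM in the dispensed reagent) in 20 mM phosphate pH 7.0 with 0.01% (detergent screen) or 0.0001% Triton X-100 was preincubated with compounds for 15 min at room temperature. Nitrocefin was then added from an 800 uM solution, and hydrolysis was followed at 480 nm.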
AMA1-RON2 inh: qHTS for Inhibitors of AMA1-RON; Towards Development of Antimalarial Drug Lead: Primary Screen. AlphaScreen AMA1-biotinylated RON2 peptide binding. 360,000 compounds, 0.2% hits. Potency, µM (doses to about 58.2 µM), inactives show top-dose activity change, negative = inhibition, usual class: inhibitors. Plasmodium falciparum AMA1 (3D7) - RON2 peptide interaction. AID 720542, 2013;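 note: 0% = vehicle wells and -100% = peptide control; nearly all actives have a fitted effect of over 45% in size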
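AMA1 (3D7) with his tag at 25 nM final met compounds first, then biotinylated RON2 peptide at 25 nM; detection used donor plus acceptor beads, 10 µg/mL apiece, read by AlphaScreen after 30 min at room temperature.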
Pf growth 96h: Primary qHTS for delayed death inhibitors of the malarial parasite plastid, 96 hour incubation | P. falciparum luciferase reporter growth, 96 h | Potency, µM (series often up to 28.7 µM), for the others: at the top dose activity change, negative = inhibition, actives largely listed as inhibitors | 320,000 compounds, 6.9% hits | AID 504834, 2011
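P. falciparum expressing integrated firefly luciferase grown in erythrocytes (2% hematocrit, 0.05% parasitemia final) with compounds for 96 hours at 37 C, 5% CO2. Growth inhibition read as loss of luminescence after adding luciferase detection reagent.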
Starred values were filed as active, the others as inactive; i = inactive; ? = inconclusive; nt = no result given; [ ] = another dose, or the depositor's remark. Calls come from the whole dose curve; as a rule, active = well fitted curve in the direction sought with a large enough effect; inconclusive = small, poorly fitted or top-dose-only effect, or another doubt; inactive = no such curve, though single readings can be large; an effect the other way counts as inactive or inconclusive. Unless noted, % is set by controls: 0 for no effect and ±100 for the full control effect; potency is the fitted concentration of half-maximal effect.

SMILES | HCV inhibitor | AmpC no deterg | Pf growth 48h | AmpC inh detg | AMA1-RON2 inh | Pf growth 96h
COc1ccc(C(=O)N/C(=C\c2ccco2)C(=O)NCc2cccnc2)cc1 | 23% | -14% | 33% | -6% | 15% | 1.2µM*
Cc1ccc(NC(=O)C[n+]2cc(-c3ccccc3)n3c2CCC3)c(C)c1 | -18% | -11% | ? | 7% | -2% | 5.2µM*
CSc1nc(-c2ccccc2)c(C#N)c(=O)[nH]1 | 5% | -15% | 80% | -12% | 18% | 48%
Cc1nc2sccn2c(=O)c1S(=O)(=O)N1CCN(c2cccc(C(F)(F)F)c2)CC1 | 15% | 86% | ? | -8% | -1% | 10µM*
Cc1ccc(CNC(=O)C2CCN(S(=O)(=O)c3ccc4c(c3)CC(C)N4C(=O)C3CCC3)CC2)o1 (centres undefined) | -20% | 53% | ? | ? | -10% | ?
CCN(CC)C(=O)c1ccc2c(=O)n(Cc3ccc4c(c3)OCO4)c(=S)[nH]c2c1 | -13% | 1% | ? | -1% | 31% | 12%
O=[N+]([O-])c1cccc(/C=C2\CCC(/C=N/Nc3ccc4ccccc4n3)=C2N2CCOCC2)c1 | ? | -23% | ? | -19% | -3% | 0.41µM*
CC(C)CN(C(=O)CSc1ccc2c(c1)OCCO2)c1c(N)n(CC(C)C)c(=O)[nH]c1=O | 10% | -29% | ? | -5% | 1% | ?
COCCCNC(=O)CSc1nc2cc3c(cc2c(=O)n1CCCCCC(=O)NCc1ccc2c(c1)OCO2)OCO3 | nt | nt | nt | 6% | nt | nt
CCC(=O)N1CCc2cc(Br)cc(S(=O)(=O)NCc3ccccc3OC)c21 | 11% | -6% | 6% | 1% | -14% | ?
COc1ccc(CNC(=O)CCSCc2ccccc2C)cc1 | 5% | 7% | 25% | 1% | 6% | 3.3µM*
Cc1ccc(OCc2nnc(SCc3nc4ccccc4[nH]3)n2Cc2ccco2)cc1 | 10µM* | -1% | ? | ? | 4% | 6.6µM*
CCC(C)SCC(=O)Nc1ccc(S(=O)(=O)N2CCOCC2)cc1OC (centres undefined) | 11µM* | 33% | -8% | -2% | -9% | -12%
COc1ccc(CCNC(=O)Cn2c(=O)nc(-c3ccccc3)c3cc(Cl)ccc32)cc1OC | nt | nt | nt | 11% | nt | nt
COc1ccc(OC)c(-c2csc(NC(=O)CSc3ccccc3)n2)c1 | ? | -48% | 5% | 5% | 10%[2.32 µM] | 53%
Cc1ccc2c(c1)cc1c(=O)n(CC(=O)NCCN3CCCC3)nc(C)n12 | -8% | 24% | 24% | 3% | 10% | 9.3µM*
O=C(C[n+]1cc(-c2ccc(Cl)cc2)n2c1CCCCC2)c1ccccc1 | -1% | 37% | ? | 0% | -15% | ?
CCCCCn1c(CNC(=O)c2cccs2)nc2ccccc21 | -2% | -21% | ? | -1% | 4% | 0.59µM*
CCc1cccc(OCC(=O)Nc2cc(S(=O)(=O)N3CCOCC3)ccc2N2CCCC2)c1 | ? | 82% | ? | 6% | -2% | 8.3µM*
Cc1cccc(CN2CCc3c(OCC(=O)NCc4ccco4)cccc3C2=O)c1 | -26% | -6% | 12µM* | 0% | -5% | 9.3µM*
CC1CCc2c(sc(NC(=O)c3ccccc3)c2C(=O)Nc2ccccc2)C1 (centres undefined) | nt | nt | nt | 7% | nt | nt
COc1ccccc1NC(=O)c1cc(=O)c2ccc(C)c(C)c2o1 | nt | nt | nt | -5% | nt | nt
Cc1nc2c(c(=O)n1Cc1ccccc1Cl)c1nc3ccccc3nc1n2Cc1ccco1 | 12% | -1% | ? | -6% | nt | ?
Cc1cc(NCc2ccco2)nc2cc(O)ccc12 | 9% | -36% | 3.3µM* | ? | 26% | 5.2µM*
COc1ccc(-n2c3c(cc(-c4nc(-c5ccc(C)cc5)cs4)c2=O)C(=O)CC(C)(C)C3)cc1 | nt | nt | nt | 19% | nt | nt
SMILES | HCV inhibitor | AmpC no deterg | Pf growth 48h | AmpC inh detg | AMA1-RON2 inh | Pf growth 96h
COc1cc(CN(C)CC2CCCN(CCc3cccc(C(F)(F)F)c3)C2)ccc1O (centres undefined) | 13µM* | 63% | 2.9µM* | -19% | -2% | ?
COc1ccc(S(=O)(=O)N2CCCN(CC(=O)Nc3ccc(OC)cc3OC)CC2)cc1 | nt | nt | nt | 2% | nt | nt
CCCOc1ccc(N2C(=O)CC(N(CCc3ccc(OC)c(OC)c3)C(=S)Nc3ccccc3)C2=O)cc1 (centres undefined) | -19% | 26% | 2.1µM* | -11% | -2% | ?
COc1cc2c(cc1OC)C(COc1ccc([N+](=O)[O-])cc1)N(C(C)=O)CC2 (centres undefined) | 10µM* | 84% | ? | -2% | -2% | -8%
COc1ccc(C2=NNC(c3cc(Cl)cc4c3OCOC4)C2)c(O)c1 (centres undefined) | nt | 17% | 8.3µM* | -4% | nt | 2%
O=C(NCc1nc2ccccc2[nH]1)C1=C[C@@H](c2ccccc2)C[C@@H](OCCCCO)O1 | 0% | 127% | 0.0033µM* | 2% | 31% | -22%
CCOc1ccccc1NC(=O)CSc1ncc(S(=O)(=O)c2ccc(C)c(C)c2)c(N)n1 | nt | nt | nt | 14% | nt | nt
COc1cc(OC)cc(C(=O)N2CCC(n3c(C)nc4cc(F)ccc43)CC2)c1 | -10% | 126% | nt | -1% | 0% | 13µM*
O=[N+]([O-])c1ccc2c(c1)C(N1CCOCC1)/C(=C/COc1ccc3ccccc3c1Br)O2 (centres undefined) | -18% | -28% | 6.6µM* | -5% | ? | ?
CS/C(=N\S(=O)(=O)c1cccs1)NC(=O)CSc1nc2ccccc2s1 | 5% | -50% | nt | ? | 29% | 6.6µM*
O=C(CSc1nnc(CNc2ccc(F)cc2)n1Cc1ccccc1)NCc1ccco1 | -17% | 36% | ? | -17% | -9% | ?
Cc1ccc(NC(=S)Nc2ccc(C(C)C)cc2)cc1S(=O)(=O)N1CCCCCC1 | 6.3µM* | ? | ? | -4% | 43% | ?
CC(C)(C)n1nnnc1C(c1cccnc1)N(Cc1ccccc1)Cc1cccs1 (centres undefined) | ? | 85% | 0.83µM* | 1% | -22% | 0.17µM*
CCC1CN(C(=O)N2CCC(C(=O)NCc3cc(OC)ccc3OC)CC2)c2ccccc2O1 (centres undefined) | nt | nt | nt | 19% | nt | nt
